FMDV antiviral: blocks foot and mouth disease virus; AID 1159524; FMDV antiviral cell-based qHTS; 410,000 tested, 1.2% active; Potency, µM (doses to about 57.9 µM), for the others: at the top dose activity change, negative = inhibition, actives largely listed as inhibitors; calls by dose curve; tested in HEK293T cells; note: read-out not given here; potency is the fitted concentration of half-maximal effect; nearly all actives have a fitted effect of over 45% in size
AmpC inh detg: blocks E. coli AmpC beta-lactamase in detergent assay. AID 485294. AmpC hydrolysis of nitrocefin, absorbance 480 nm, 0.01% Triton. 370,000 tested, 0.041% active. Potency, µM (series often up to 114 µM), for the others: top-dose activity change, negative = inhibition, actives largely listed as inhibitors;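 note: potency is the fitted concentration of half-maximal effect; 0% = no-compound wells and -100% = no-enzyme wells; nearly all actives have a fitted effect of over 25% in size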
Target sequence (P00811 whole entry, looked up): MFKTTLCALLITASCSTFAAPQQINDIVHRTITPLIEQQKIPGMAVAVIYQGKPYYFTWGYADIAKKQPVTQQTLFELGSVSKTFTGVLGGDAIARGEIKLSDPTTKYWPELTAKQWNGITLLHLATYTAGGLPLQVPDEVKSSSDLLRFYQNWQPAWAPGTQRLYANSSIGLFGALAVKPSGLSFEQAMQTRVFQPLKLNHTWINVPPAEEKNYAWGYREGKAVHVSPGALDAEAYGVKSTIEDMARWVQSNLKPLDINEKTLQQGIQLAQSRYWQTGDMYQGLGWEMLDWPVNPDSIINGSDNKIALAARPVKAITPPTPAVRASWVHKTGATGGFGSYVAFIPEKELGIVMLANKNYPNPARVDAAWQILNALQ
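AmpC (5.3 nM in the dispensed reagent) in 20 mM phosphate pH 7.0 with 0.01% (detergent screen) or 0.0001% Triton X-100 was preincubated with compounds for 15 min at room temperature. Nitrocefin was then added from an 800 uM solution, and hydrolysis was followed at 480 nm.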
AmpC inh no detg: inhibitors of E. coli AmpC beta-lactamase without detergent; P00811; AmpC nitrocefin hydrolysis, absorbance 480 nm, 0.0001% Triton; Potency, µM (titrated, usually from 57.1 µM), inactives show top-dose activity change, negative = inhibition, hits mostly inhibitors; 330,000 tested, 0.52% active;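 note: potency is the fitted concentration of half-maximal effect; plate controls were no compound for no effect and no enzyme for full effect; nearly all actives have a fitted effect of over 20% in size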
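AmpC (5.3 nM in the dispensed reagent) in 20 mM phosphate pH 7.0 with 0.01% (detergent screen) or 0.0001% Triton X-100 was preincubated with compounds for 15 min at room temperature. Nitrocefin was then added from an 800 uM solution, and hydrolysis was followed at 480 nm.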
HCMV antiviral: inhibitors of human cytomegalovirus | HFF cells, HCMV-luciferase reporter, 72 h; active compounds read low | activity change, negative = inhibition, % at 57.5 µM | 410,000 tested, 4.5% active; in the data active = activity change below about -60%; inconclusive = no clear call, values can overlap the other calls; inactive = above about -39%
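Human foreskin fibroblasts infected with luciferase-reporter HCMV at MOI 1 PFU/cell, compounds at two doses. Luciferase measured 72 h post infection; normalized to buffer-only basal and Salinomycin (10uM) controls.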
HCV inh: HCV inhibition. Potency, µM (titrated, usually from 41.8 µM), inactives show top-dose activity change, negative = inhibition, actives largely listed as inhibitors. AID 651820. 340,000 tested, 3.4% active. Huh7.5.1 HCVcc-Cre infection, luciferase reporter, 44 h; note: potency is the fitted concentration of half-maximal effect
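A cell-based infection assay in which seeded cells (1,000 per well) receive test compound after 4 h, are inoculated with HCVcc-Cre at approximately 0.5 moi, and are incubated 44 h before luminescence detection.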
Active calls of the source: *; ? = inconclusive; . = no result given; ! = not confirmed by another sample. Sampled rows, rich in hits. Any-hit rate of the full collection: about 7.3%. Unless noted, calls come from the whole dose curve; as a rule, active = well fitted curve in the direction sought with a large enough effect; inconclusive = small, poorly fitted or top-dose-only effect, or another doubt; inactive = no such curve, though single readings can be large; an effect the other way counts as inactive or inconclusive. Unless noted, % is set by controls: 0 for no effect and ±100 for the full control effect.

SMILES	FMDV antiviral	AmpC inh detg	AmpC inh no detg	HCMV antiviral	HCV inh
O=C(CNC(=O)c1cccc(F)c1)N/N=C/c1cc(Br)ccc1OC(=O)/C=C/c1ccco1	-16%	-6%	16µM*	-101*	7.9µM*
CCc1ccc2nc(N(CCCN(C)C)C(=O)c3ccc(C(=O)c4ccccc4)cc3)sc2c1	-22%	6%	164%	-98*	-23%
CC(=O)Nc1ccc(OCC(O)Cn2c(C)nc3ccccc32)cc1 (stereo unspecified)	-24%	-3%	-7%	-6	-13%
COc1cc2c(C(=O)N(C)c3cc(Cl)ccc3OC)cn(CC(C)C)c(=O)c2cc1OC	0%	-4%	.	-61*	.
CCS(=O)(=O)c1nc(S(=O)(=O)c2ccc(C)cc2)c(NCC(C)C)s1	47%	17%	.	?	.
Cc1ccc(S(=O)(=O)N(C)C)cc1NC(=S)N(C)C1CCN(C)CC1	-19%	-2%	-1%	-19	8%
COc1ccccc1NC(=O)c1ccc(S(=O)(=O)N2CCC(C)CC2)cc1	-27%	-7%	-22%	-23	?
CS(=O)(=O)Nc1ccc(N2CCN(c3ccc(C(F)(F)F)cn3)CC2)nc1	?	10%	-10%	?	11µM*
COc1cccc(/C=C2\SC(=S)N(CCCC(=O)N3CCCCC3)C2=O)c1	-15%	-8%	-20%	-20	13µM*
CC(=O)N(C)C1=C(N2CCOCC2)C(=O)c2ccccc2C1=O	2.5µM*	?	-1%	.	0.56µM*
Clc1ccc(N2CCN(c3ncnc4c3nc3n4CCCC3)CC2)cc1	?	-6%	.	-69*	.
Cc1nn(CC(=O)Nc2ccc3c(c2)nc(CCN2CCCCC2)n3C)c(=O)c2ccccc12	-23%	-3%	-24%	-63*	?
CCN(c1ccccc1)S(=O)(=O)c1ccc(Cl)c(NC(=O)COC(=O)c2cc(O)c3ccccc3c2O)c1	.	-3%	4µM*	.	.
O=C(CSc1nnc(-c2cccnc2)n1Cc1ccco1)Nc1cccc(O)c1	-6%	-9%	-8%	2	24%
O=C(Nc1ccccc1)Nc1nc(-c2ccc(F)c(F)c2)cs1	-23%	-4%	-44%	.	-23%
O=C(Nc1ccc(Oc2cccc(C(F)(F)F)c2)nc1)c1ccco1	?	-9%	-13%	-72*	10µM*
COc1ccc(Nc2cc3c(cn2)cc(-c2cccc(F)c2)n3C)cn1	.	.	.	-38	.
COc1ccccc1NC(=O)/C(C#N)=C/c1cccn1C	30%	.	.	28	-6%
O=C(NC1CCCCC1)NC12CC3CC(CC(C3)C1)C2	17%	0%	-20%	31	2%
c1ccc(CCNc2nc(-c3ccncc3)nc3ccccc23)cc1	?	5%	-45%	-71*	13µM*
Cc1ccc(N2CN=c3s/c(=C\c4cccnc4)c(=O)n3C2)cc1	19%	?	-2%	-69*	-12%
COc1ccc(NS(=O)(=O)c2cccc(C(=O)NCC3(N4CCOCC4)CCCCC3)c2)cc1	24%	0%	-14%	-67*	1%
Cc1ccc(C(=O)/C=C\NCc2ccccc2)cc1	10%	-10%	-15%	9	-15%
CN(C)c1ccc(C2Nc3ccccc3C(=O)N2CCCN2CCOCC2)cc1 (stereo unspecified)	2.8µM*	9%	11%	9	7%
NC(N)=N/N=C/c1ccc(OCc2ccccc2)cc1	.	-1%	-24%	-96*	?
SMILES	FMDV antiviral	AmpC inh detg	AmpC inh no detg	HCMV antiviral	HCV inh
CCS(=O)(=O)CCSc1nc2ccccc2o1	10%	-9%	-17%	2	-1%
Cc1nn(C(=O)c2c(-c3ccccc3)noc2C)c(C)c1N=Nc1cc(C(F)(F)F)cc(C(F)(F)F)c1	-2%	1%	3%	-12	10%
COc1ccccc1NC(=O)c1cc2c(s1)-c1ccccc1S(=O)(=O)C2	-9%	3%	-7%	6	-23%
CO/N=C/C(=N\Nc1ccccc1)C(=O)c1ccccc1	-4%	1%	-7%	-39	?
Cc1ccc(C(=O)OC2OC(=O)C(Cl)=C2N2CCOCC2)cc1 (stereo unspecified)	-7%	11µM*	-49%	-7	12%
CCCNC(=O)c1ccc2c(=O)c(O)c(-c3ccc(Cl)c([N+](=O)[O-])c3)[nH]c2c1	-14%	-8%	-43%	6	5µM*
Cn1c(/C=C/c2cccc(Br)c2)nc2ccccc2c1=O	9%	0%	52%	-72*	-85%

Screening data from PubChem BioAssay.
